Bioassay records from PubChem BioAssay.
HADH2 inh = blocks human hydroxyacyl-CoA dehydrogenase type II. Q99714. recombinant HADH2, NADH fluorescence, beta-hydroxybutyryl-CoA. Potency, µM (highest dose often 57.1 µM), for the others: at the highest dose activity change, negative = inhibition, usual class: inhibitors. 73,000 tested, 3.4% active; also: potency is read from the fitted curve at half-maximal effect; % is scaled to controls: 0 for no effect and ±100 for the full control effect; nearly all actives have a fitted effect of over 60% in size
Target sequence (Q99714 whole entry, looked up, one chain of several): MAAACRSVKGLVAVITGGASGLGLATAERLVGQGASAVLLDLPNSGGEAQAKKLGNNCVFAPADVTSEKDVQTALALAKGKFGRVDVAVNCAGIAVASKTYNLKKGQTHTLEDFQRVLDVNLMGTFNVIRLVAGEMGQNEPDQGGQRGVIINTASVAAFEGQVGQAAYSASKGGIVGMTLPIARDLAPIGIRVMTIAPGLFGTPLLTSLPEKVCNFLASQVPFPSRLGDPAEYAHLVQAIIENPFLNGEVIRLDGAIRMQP
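His-tagged recombinant enzyme from E. coli, 20 nM, preincubated 15 min RT with compound; reaction started with 1 mM NAD+ and 90 uM beta-hydroxybutyryl-CoA in 100 mM Tris-HCl pH 9.0. NADH fluorescence (ex 360/em 450) read over 4 min; last-minus-first difference.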
CRE Fsk mod = CRE-bla signaling modulation under forskolin stimulation; AID 662; 71,000 tested, 2.5% active; CHO CRE-bla reporter (cAMP response element driving beta-lactamase), forskolin EC10, beta-lactamase ratio; Potency, µM (doses to about 38.2 µM), without a hit: top-dose activity change, negative = inhibition, most hits filed as activators; active = well fitted activation curve with a large enough effect in the signal ratio, with a control signal flat, not every such curve was filed as active; inconclusive = small, poorly fitted or top-dose-only effect, or effect the other way, or a change in a side signal; the % refers to the signal ratio; also: potency is read from the fitted curve at half-maximal effect; % of control where 0% means no effect
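Using CellSensor CRE-bla CHO cells in Opti-MEM with 0.5% dialyzed FBS, compounds were titrated with EC10 NKH 477 for 3 h at 37 °C. CCF4 ratio (460/530 nm) gave %Activity; AC50 derived.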
HSD17B inh = inhibitors of human HSD17B10 dehydrogenase; Potency, µM (highest dose often 57.1 µM), for inactives: at the highest dose activity change, negative = inhibition, actives largely listed as inhibitors; recombinant HSD17B10, NADH fluorescence kinetic; Q99714; AID 893; 75,000 tested, 7.6% active;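 also: the protocol describes HADH2 (HSD17B10) and not the HSD17B4 of the title; potency is read from the fitted curve at half-maximal effect; % is scaled to controls: 0 for no effect and ±100 for the full control effect; nearly all actives have a fitted effect of over 70% in size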
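Enzyme plus compound, 15 min room temperature; substrate mix added (NAD+ 1 mM, beta-hydroxybutyryl-CoA 90 uM final); plates read kinetically for NADH fluorescence. HADH2 was His-tagged, E. coli-derived, 20 nM.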
A350 fluor = A350 region autofluorescence; Compound autofluorescence, 340/450 nm, Alexa 350 dye-equivalents; stronger effect = higher value; max dye-equivalent concentration, M; 59,000 tested, 11% active; AID 590; in the data active = max dye-equivalent concentration above about 10 nM; inconclusive = mostly about 1.1 nM to 9.6 nM
AID923 = qHTS Assay for Allosteric/Competitive Inhibitors of Caspase-1: Spectroscopic Profiling in AFC Spectral Region. compound fluorescence, AFC spectral region (405/520 nm). Potency, µM (series often up to 57.5 µM), inactives show at the top dose fluorescence increase, actives largely listed as activators. 75,000 tested, 1.1% active. AID 923, 2007; also: potency is read from the fitted curve at half-maximal effect; 0% is about no effect
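Compound autofluorescence profiled at 405 nm ex/520 nm em during kinetic caspase 1 run (50 nM enzyme, 5 uM Ac-WEHD-AFC, HEPES pH 7.5, 10 mM DTT). Titration up to 57 uM; baseline from regression intercept, normalized to AFC standard curve.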
4-MU autofl = compound fluoresces in the 4-MU spectral region; max dye-equivalent concentration, M; 59,000 tested, 11% active; compound autofluorescence, 340/450 nm, 4-MU equivalents; stronger effect = higher value; in the data active = max dye-equivalent concentration above about 10 nM; inconclusive = mostly about 1.1 nM to 9.6 nM
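Compounds in 100 mM Tris, pH 8.0, incubated 15 min at room temperature, then fluorescence read at 340 nm excitation/450 nm emission. Signal converted to 4-MU dye-equivalent concentration using an on-plate six-point 4-MU standard curve.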
* marks the source's active call; other numbers are inactive results; i = inactive; ? = inconclusive; · = no result shown; ! = a repeat was not active; [ ] = remark or other dose. In the library only some 14% were active in any assay of this set; here they are far more common. Unless noted, calls follow the shape of the dose curve; as a rule, active = well fitted curve in the direction sought with a large enough effect; inconclusive = small, poorly fitted or top-dose-only effect, or another doubt; inactive = no such curve, though single readings can be large; an effect the other way counts as inactive or inconclusive.

SMILES | HADH2 inh | CRE Fsk mod | HSD17B inh | A350 fluor | AID923 | 4-MU autofl
CCOC(=O)c1sc(NC(=O)c2cccc(S(=O)(=O)N3CCN(C)CC3)c2)cc1C | -8% | 43% | -4% | ? | -1% | i
CCOC(=O)Nc1c(C(=O)OC)[nH]c2cc(OC)ccc12 | ? | ? | 32µM* | 2.1e-07M* | -1% | 1.8e-07M*
CCC(=O)N1CCc2cc(OC)c(OC)cc2C1COc1ccc(C(=O)OC)cc1 (stereo unspecified) | -5% | 4µM* | -8% | i | 3% | i
Cc1oc2c(CN3CCCC3)c(O)ccc2c(=O)c1-c1ccc(Cl)cc1 | 25µM* | 24% | 32µM* | 7.3e-07M* | 0% | 5.4e-07M*
O=C(c1ccc(Cl)s1)N1CCN(c2ccccc2)CC1 | 13% | 13µM* | 9% | · | 3% | ·
c1ccc2c(N3CCNCC3)nc(-c3ccc4c(c3)OCO4)nc2c1 | 3% | ? | 0% | i | -3% | i
C[C@@H](C(=O)N[C@@H](CO)Cc1ccccc1)[C@@H]1C[C@@]1(C)[C@@H](NC(=O)OCc1ccccc1)c1ccccc1 | -6% | -20% | -6% | · | -2% | ·
Cc1nnc(NC(=O)C2CCN(c3nnnn3-c3ccccc3)CC2)s1 | -3% | 16% | 19% | i | -3% | i
O=c1[nH]c(CN2CCN(c3ccccc3)CC2)nc2ccccc12 | 15% | ? | -18% | ? | -1% | ?
COC(=O)Sc1nnc(-c2ccc(Br)cc2)o1 | 7.9µM* | -8% | ? | i | 0% | i
CCOC(=O)CC(=O)CSC1=C(C#N)C(c2ccccc2OC)CC(=O)N1 (stereo unspecified) | -10% | -1% | 25µM* | i | 3% | i
CC(=O)c1ccc(NC(=O)N[C@@H](CC(C)C)C(=O)O)cc1 | -20% | 9% | -5% | i | 1% | i
Cc1cc(NCc2ccccc2Cl)n2nnnc2n1 | 8% | ? | 25µM* | ? | 2% | ?
O=c1[nH]cnc2c1ncn2C1CC(O)C(CO)O1 (stereo unspecified) | · | · | 4% | · | 6% | ·
CCCCc1ccc2nc(NC(=O)OC)[nH]c2c1 | 0%[25.6 µM] | 0.25µM* | 1%[25.6 µM] | 1.4e-08M* | -2%[25.7 µM] | 1.5e-08M*
COc1ccc(CN(Cc2cc3cc4c(cc3[nH]c2=O)OCO4)C(=O)NC2CCCCC2)cc1 | ? | 10µM* | 32µM* | 1.2e-07M* | 0% | 1.4e-07M*
COCCn1c(SCc2ccc(C(=O)OC)o2)nc2ccccc2c1=O | -2% | 13µM* | -16% | ? | -1% | ?
COc1ccc(N(Cc2cc3cc(OC)ccc3[nH]c2=O)C(=O)c2cccnc2)cc1 | ? | 6% | ? | 3.6e-07M* | 1% | 2.7e-07M*
Cc1nc(NC(=O)CSc2nnnn2Cc2ccccc2)sc1C | -3% | ? | -1% | i | -3% | i
C/C=C(\C)CN1CCc2cc(OC)c(OC)cc2C1 | 21% | -8% | -11% | 1.4e-08M* | 2% | 1.3e-08M*
Nc1cc(N)c(OCC(F)(F)F)cc1OCC(F)(F)F | 2.5µM* | 25% | -14% | 1.1e-08M* | 7% | ?
CC(=O)OC[C@@H]1O[C@@H](O/N=C2/C[C@@H](O)[C@@H](O)[C@@H]3[C@@H]4C(=O)N(C(C)(C)C)C(=O)[C@H]4CC[C@H]23)[C@H](OC(C)=O)[C@H](OC(C)=O)[C@@H]1OC(C)=O | 4%[11.4 µM] | · | -1%[11.4 µM] | · | -1%[11.5 µM] | ·
OCC#CCSc1nnc(-c2ccc(Br)cc2)o1 | 3% | ? | -1% | 5e-08M* | 0% | 4.8e-08M*
COc1ccccc1NC(=O)C1CCCCC1 | -7% | -9% | 3% | i | -1% | i
CC1(C)CC(=O)C2=C(C1)Nc1ncnn1C2c1ccccn1 (stereo unspecified) | -14% | -3% | 43% | 2.2e-08M* | 0% | 1.9e-08M*
COc1ccc(C[C@@H]2c3cc(OC)c(OC)cc3CC[N@+]2(C)CCC(=O)OCCCCCOC(=O)CC[N@@+]2(C)CCc3cc(OC)c(OC)cc3[C@H]2Cc2ccc(OC)c(OC)c2)cc1OC | -10%[25.6 µM] | 9%[17.1 µM] | -1%[25.6 µM] | i | 6%[25.7 µM] | i
